Experimental data taken from PubChem BioAssay AID1159580 (chemical genetic matrix, 2015).
Among all 5,500 compounds or so, about 2,000 (36%) were called active. About 18% were inconclusive and are not listed. The list shows a part of the results. A number with no mark means an inactive call. Rule as the data show it: active = normalized growth mostly below about 0.91 (no sharp cut-off); inconclusive = no clear call, values can overlap the other calls; inactive = mostly above about 0.92.

Test: chemical genetic growth profiling, strain panel (AID 1159580);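 also: tested at 20 µM; growth read once vehicle control cultures reached saturation at 30 °C; 1 = growth at the plate median or of vehicle wells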
Settings: growth OD
[1] = S. cerevisiae deletion strains, locus YHR030C, strain SLT2, stronger effect = lower value
[2] = S. cerevisiae deletion strains, locus YJL187C, strain SWE1, stronger effect = lower value

SMILES: CC(C)[C@H](N)C(=O)OCCOCn1cnc2c(=O)[nH]c(N)nc21
- normalized growth (S. cerevisiae deletion strains, locus YAL021C, strain ccr4, stronger effect = lower value): 1.06
- normalized growth (S. cerevisiae deletion strains, locus YAL026C, strain drs2, stronger effect = lower value): 1.02
- normalized growth (S. cerevisiae deletion strains, locus YAL030W, strain snc1, stronger effect = lower value): 1.03
- normalized growth (S. cerevisiae deletion strains, locus YBL061C, strain skt5, stronger effect = lower value): 1.02
- normalized growth (S. cerevisiae deletion strains, locus YBR009C, strain hhf1, stronger effect = lower value): 0.961
- normalized growth (S. cerevisiae deletion strains, locus YBR023C, strain chs3, stronger effect = lower value): 1.02
- normalized growth (S. cerevisiae deletion strains, locus YBR171W, strain sec66, stronger effect = lower value): 1.01
- normalized growth (S. cerevisiae deletion strains, locus YBR231C, strain swc5, stronger effect = lower value): 0.934
- normalized growth (S. cerevisiae deletion strains, locus YBR279W, strain paf1, stronger effect = lower value): 1.02
- normalized growth (S. cerevisiae deletion strains, locus YCL011C, strain gbp2, stronger effect = lower value): 1.01
- normalized growth (S. cerevisiae deletion strains, locus YCL016C, strain dcc1, stronger effect = lower value): 1.05
- normalized growth (S. cerevisiae deletion strains, locus YCL069W, strain vba3, stronger effect = lower value): 1
- normalized growth (S. cerevisiae deletion strains, locus YCR088W, strain abp1, stronger effect = lower value): 1.02
- normalized growth (S. cerevisiae deletion strains, locus YDL005C, strain med2, stronger effect = lower value): 1.02
- normalized growth (S. cerevisiae deletion strains, locus YDL040C, strain nat1, stronger effect = lower value): 0.998
- normalized growth (S. cerevisiae deletion strains, locus YDR001C, strain nth1, stronger effect = lower value): 1.01
- normalized growth (S. cerevisiae deletion strains, locus YDR069C, strain doa4, stronger effect = lower value): 1
- normalized growth (S. cerevisiae deletion strains, locus YDR137W, strain rgp1, stronger effect = lower value): 1.08
- normalized growth (S. cerevisiae deletion strains, locus YDR159W, strain sac3, stronger effect = lower value): 0.94
- normalized growth (S. cerevisiae deletion strains, locus YDR195W, strain ref2): 0.973
- normalized growth (S. cerevisiae deletion strains, locus YDR297W, strain sur2, stronger effect = lower value): 1
- normalized growth (S. cerevisiae deletion strains, locus YDR334W, strain swr1, stronger effect = lower value): 1.01
- normalized growth (S. cerevisiae deletion strains, locus YDR335W, strain msn5, stronger effect = lower value): 1.01
- normalized growth (S. cerevisiae deletion strains, locus YDR392W, strain spt3, stronger effect = lower value): 1.03
- normalized growth (S. cerevisiae deletion strains, locus YEL003W, strain gim4, stronger effect = lower value): 0.996
- normalized growth (S. cerevisiae deletion strains, locus YEL037C, strain rad23, stronger effect = lower value): 1.01
- normalized growth (S. cerevisiae deletion strains, locus YEL061C, strain CIN8 (second series), stronger effect = lower value): 1
- normalized growth (S. cerevisiae deletion strains, locus YER015W, strain faa2, stronger effect = lower value): 1.01
- normalized growth (S. cerevisiae deletion strains, locus YER016W, strain bim1, stronger effect = lower value): 1.05
- normalized growth (S. cerevisiae deletion strains, locus YER111C, strain swi4, stronger effect = lower value): 1.03
- normalized growth (S. cerevisiae deletion strains, locus YER155C, strain BEM2 (second series), stronger effect = lower value): 1.11
- normalized growth (S. cerevisiae deletion strains, locus YFR010W, strain ubp6, stronger effect = lower value): 0.974
- normalized growth (S. cerevisiae deletion strains, locus YGL167C, strain pmr1, stronger effect = lower value): 1.01
- normalized growth (S. cerevisiae deletion strains, locus YGL173C, strain kem1, stronger effect = lower value): 1.01
- normalized growth (S. cerevisiae deletion strains, locus YGL227W, strain vid30, stronger effect = lower value): 1.01
- normalized growth (S. cerevisiae deletion strains, locus YGL240W, strain doc1, stronger effect = lower value): 0.993
- normalized growth (S. cerevisiae deletion strains, locus YGL253W, strain hxk2, stronger effect = lower value): 0.981
- normalized growth (S. cerevisiae deletion strains, locus YHR013C, strain ard1, stronger effect = lower value): 1.02
- normalized growth (S. cerevisiae deletion strains, locus YHR027C, strain rpn1, stronger effect = lower value): 1.01
- normalized growth [1]: 1.07
- normalized growth (S. cerevisiae deletion strains, locus YHR079C, strain IRE1, stronger effect = lower value): 1.07
- normalized growth (S. cerevisiae deletion strains, locus YHR142W, strain chs7, stronger effect = lower value): 0.988
- normalized growth (S. cerevisiae deletion strains, locus YJL092W, strain hpr5, stronger effect = lower value): 1.01
- normalized growth (S. cerevisiae deletion strains, locus YJL095W, strain BCK1 (second series), stronger effect = lower value): 1.04
- normalized growth (S. cerevisiae deletion strains, locus YJL095W, strain BCK1, stronger effect = lower value): 1.02
- normalized growth (S. cerevisiae deletion strains, locus YJL115W, strain asf1, stronger effect = lower value): 1.01
- normalized growth (S. cerevisiae deletion strains, locus YJL129C, strain trk1, stronger effect = lower value): 0.982
- normalized growth (S. cerevisiae deletion strains, locus YJL154C, strain vps35, stronger effect = lower value): 1.01
- normalized growth (S. cerevisiae deletion strains, locus YJL164C, strain tpk1, stronger effect = lower value): 0.995
- normalized growth (S. cerevisiae deletion strains, locus YJL166W, strain qcr8, stronger effect = lower value): 1.03
- normalized growth [2]: 1
- normalized growth (S. cerevisiae deletion strains, locus YJR066W, strain TOR1, stronger effect = lower value): 0.99
- normalized growth (S. cerevisiae deletion strains, locus YKL160W, strain elf1, stronger effect = lower value): 1.06
- normalized growth (S. cerevisiae deletion strains, locus YKR026C, strain gcn3, stronger effect = lower value): 1.01
- normalized growth (S. cerevisiae deletion strains, locus YKR091W, strain srl3, stronger effect = lower value): 1.01
- normalized growth (S. cerevisiae deletion strains, locus YLL001W, strain dnm1, stronger effect = lower value): 0.96
- normalized growth (S. cerevisiae deletion strains, locus YLL026W, stronger effect = lower value): 1.01
- normalized growth (S. cerevisiae deletion strains, locus YLL041C, strain sdh2, stronger effect = lower value): 1.03
- normalized growth (S. cerevisiae deletion strains, locus YLR027C, strain aat2, stronger effect = lower value): 1.01
- normalized growth (S. cerevisiae deletion strains, locus YLR113W, strain HOG1, stronger effect = lower value): 0.977
- normalized growth (S. cerevisiae deletion strains, locus YLR221C, strain rsa3, stronger effect = lower value): 0.96
- normalized growth (S. cerevisiae deletion strains, locus YLR258W, strain gsy2, stronger effect = lower value): 1.03
- normalized growth (S. cerevisiae deletion strains, locus YLR262C, strain YPT6 (second series), stronger effect = lower value): 1.01
- normalized growth (S. cerevisiae deletion strains, locus YLR320W, strain mms22, stronger effect = lower value): 0.971
- normalized growth (S. cerevisiae deletion strains, locus YLR342W, strain FKS1, stronger effect = lower value): 1.03
- normalized growth (S. cerevisiae deletion strains, locus YLR357W, strain rsc2, stronger effect = lower value): 1.04
- normalized growth (S. cerevisiae deletion strains, locus YLR370C, strain arc18, stronger effect = lower value): 1.03
- normalized growth (S. cerevisiae deletion strains, locus YLR384C, strain iki3, stronger effect = lower value): 1.03
- normalized growth (S. cerevisiae deletion strains, locus YML120C, strain ndi1, stronger effect = lower value): 0.969
- normalized growth (S. cerevisiae deletion strains, locus YMR058W, strain fet3, stronger effect = lower value): 1.04
- normalized growth (S. cerevisiae deletion strains, locus YMR125W, strain sto1, stronger effect = lower value): 1.04
- normalized growth (S. cerevisiae deletion strains, locus YMR129W, stronger effect = lower value): 1.02
- normalized growth (S. cerevisiae deletion strains, locus YMR205C, strain PFK2, stronger effect = lower value): 1.01
- normalized growth (S. cerevisiae deletion strains, locus YMR231W, strain pep5, stronger effect = lower value): 1
- normalized growth (S. cerevisiae deletion strains, locus YNL071W, strain lat1, stronger effect = lower value): 1.02
- normalized growth (S. cerevisiae deletion strains, locus YNL183C, strain NPR1, stronger effect = lower value): 0.946
- normalized growth (S. cerevisiae deletion strains, locus YNL209W, strain ssb2, stronger effect = lower value): 1.02
- normalized growth (S. cerevisiae deletion strains, locus YNL248C, strain rpa49, stronger effect = lower value): 1.04
- normalized growth (S. cerevisiae deletion strains, locus YNL322C, strain KRE1 (second series), stronger effect = lower value): 1.04
- normalized growth (S. cerevisiae deletion strains, locus YNR049C, strain mso1, stronger effect = lower value): 0.998
- normalized growth (S. cerevisiae deletion strains, locus YOR001W, strain rrp6, stronger effect = lower value): 0.943
- normalized growth (S. cerevisiae deletion strains, locus YOR070C, strain gyp1, stronger effect = lower value): 1.03
- normalized growth (S. cerevisiae deletion strains, locus YOR080W, strain dia2, stronger effect = lower value): 1.01
- normalized growth (S. cerevisiae deletion strains, locus YOR083W, strain WHI5, stronger effect = lower value): 0.992
- normalized growth (S. cerevisiae deletion strains, locus YOR106W, strain vam3, stronger effect = lower value): 1.02
- normalized growth (S. cerevisiae deletion strains, locus YOR231W, strain MKK1, stronger effect = lower value): 1.04
- normalized growth (S. cerevisiae deletion strains, locus YOR265W, strain rbl2, stronger effect = lower value): 1.01
- normalized growth (S. cerevisiae deletion strains, locus YOR270C, strain vph1, stronger effect = lower value): 0.864
- normalized growth (S. cerevisiae deletion strains, locus YOR290C, strain snf2, stronger effect = lower value): 1.05
- normalized growth (S. cerevisiae deletion strains, locus YPL051W, strain arl3, stronger effect = lower value): 1.04
- normalized growth (S. cerevisiae deletion strains, locus YPL078C, strain atp4, stronger effect = lower value): 1.04
- normalized growth (S. cerevisiae deletion strains, locus YPL106C, strain sse1, stronger effect = lower value): 1.06
- normalized growth (S. cerevisiae deletion strains, locus YPL240C, strain hsp82, stronger effect = lower value): 1.01
- normalized growth (S. cerevisiae deletion strains, locus YPL256C, strain CLN2, stronger effect = lower value): 1.08

SMILES: COC(=O)c1c(C)[nH]c(C)c1C(C)=O
- normalized growth (S. cerevisiae deletion strains, locus YAL013W, strain DEP1, stronger effect = lower value): 1.03
- normalized growth (S. cerevisiae deletion strains, locus YBR229C, strain ROT2, stronger effect = lower value): 1.01
- normalized growth (S. cerevisiae deletion strains, locus YDL101C, strain DUN1, stronger effect = lower value): 0.968
- normalized growth (S. cerevisiae deletion strains, locus YDR150W, strain NUM1, stronger effect = lower value): 1.01
- normalized growth (S. cerevisiae deletion strains, locus YEL061C, strain CIN8, stronger effect = lower value): 1.01
- normalized growth (S. cerevisiae deletion strains, locus YGR078C, strain PAC10, stronger effect = lower value): 1.03
- normalized growth [1]: 1.05
- normalized growth (S. cerevisiae deletion strains, locus YHR087W, strain rtc3, stronger effect = lower value): 1.03
- normalized growth [2]: 0.995
- normalized growth (S. cerevisiae deletion strains, locus YJR043C, strain POL32, stronger effect = lower value): 0.976
- normalized growth (S. cerevisiae deletion strains, locus YJR075W, strain HOC1, stronger effect = lower value): 0.999
- normalized growth (S. cerevisiae deletion strains, locus YKL190W, strain CNB1, stronger effect = lower value): 1.01
- normalized growth (S. cerevisiae deletion strains, locus YLR039C, strain RIC1, stronger effect = lower value): 1.07
- normalized growth (S. cerevisiae deletion strains, locus YLR058C, strain SHM2 (second series), stronger effect = lower value): 1
- normalized growth (S. cerevisiae deletion strains, locus YLR085C, strain ARP6, stronger effect = lower value): 1.18
- normalized growth (S. cerevisiae deletion strains, locus YLR262C, strain YPT6, stronger effect = lower value): 1.02
- normalized growth (S. cerevisiae deletion strains, locus YML094W, strain GIM5, stronger effect = lower value): 1.04
- normalized growth (S. cerevisiae deletion strains, locus YMR219W, strain ESC1, stronger effect = lower value): 1.01
- normalized growth (S. cerevisiae deletion strains, locus YMR263W, strain SAP30, stronger effect = lower value): 1
- normalized growth (S. cerevisiae deletion strains, locus YMR307W, strain GAS1, stronger effect = lower value): 1.03
- normalized growth (S. cerevisiae deletion strains, locus YNL153C, strain GIM3, stronger effect = lower value): 0.994
- normalized growth (S. cerevisiae deletion strains, locus YNL298W, strain CLA4 (second series), stronger effect = lower value): 1.01
- normalized growth (S. cerevisiae deletion strains, locus YNL322C, strain KRE1, stronger effect = lower value): 1.01
- normalized growth (S. cerevisiae deletion strains, locus YNR030W, strain Alg12, stronger effect = lower value): 1.04
- normalized growth (S. cerevisiae deletion strains, locus YPL055C, strain LGE1, stronger effect = lower value): 1.05
- normalized growth (S. cerevisiae deletion strains, locus YPL241C, strain CIN2, stronger effect = lower value): 1.08
- normalized growth (S. cerevisiae deletion strains, locus YPR135W, strain CTF4, stronger effect = lower value): 1.36 [resistant] (active)
- normalized growth (S. cerevisiae strains, strain wild type, stronger effect = lower value): 1.01
